Source: PubChem
In the library only some 19% were active in any assay of this set; here they are far more common.
TDP1 cell noCPT: qHTS for Inhibitors of human tyrosyl-DNA phosphodiesterase 1 (TDP1): qHTS in cells in absence of CPT; Potency, µM (titrated, usually from 46.2 µM), inactives show at the top dose activity change, negative = growth inhibition, hits mostly inhibitors; DT40 Tdp1-/- hTDP1 cells, no CPT, ATP luminescence, 48 h; actives 15% (n = 420,000); note: potency is the fitted concentration of half-maximal effect; nearly all actives have a fitted effect of over 55% in size
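Stably hTDP1-transfected Tdp1-null chicken DT40 cells were treated with library compounds minus camptothecin and grown for at least 48 hr at 37 °C, after which cellular ATP was quantified by luminescence.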
HT1080 IDH1KD tx: HT-1080 IDH1 knockdown cell toxicity (counter line); HT-1080 IDH1 knockdown viability, ATP luminescence, 48 h; Potency, µM (top dose mostly 46.1 µM), for inactives: at the highest dose activity, negative = toxicity, hits mostly cytotoxic; actives 2% (n = 360,000); AID 686971;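 note: potency is the fitted concentration of half-maximal effect; 0% = DMSO wells and -100% = cell-free medium wells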
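In this qHTS, HT-1080 cells depleted of IDH1 are exposed for 48 h at 37 °C to compound titrations. Toxicity is scored from CellTiter-Glo luminescence, with DMSO as full viability and medium alone as none.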
HT1080NT lethal: kills 2HG-producing HT-1080-NT fibrosarcoma cells; Potency, µM (top dose mostly 46.1 µM), inactives show at the top dose activity, negative = less viability, actives largely listed as cytotoxic; AID 686970; HT-1080-NT fibrosarcoma viability, CellTiter-Glo ATP luminescence, 48 h; actives 1.6% (n = 360,000);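 note: NT is the 2HG producing partner of a matched IDH1 knockdown line; potency is the fitted concentration of half-maximal effect; 0% = DMSO-treated cells and -100% = media-only wells without cells; nearly all actives have a fitted effect of over 55% in size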
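HT-1080-NT fibrosarcoma cells (2HG-overproducing), 750 cells/well in RPMI with 5% FBS, dosed after 2 h and incubated 48 h at 37C. CellTiter-Glo luminescence normalized to DMSO and no-cell wells; concentration-response curves fitted and classed.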
IL1B secr inh: inflammasome signaling inhibition, IL-1 beta readout; THP-1 LPS/ATP IL-1B secretion, AlphaLISA, 16 h; hits give low values; activity change, % at 57.5 µM; actives 4.7% (n = 360,000); in the data active = activity change below about -50%; inconclusive = mostly about -30% to -49%
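THP-1 cells pretreated 1 hr with compounds (up to 57.5 uM final), then stimulated with LPS (250 ng/mL final) plus ATP (1.25 mM final); secreted IL-1B measured by AlphaLISA after 16 hr, decreased signal indicating inhibition.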
ELG1 repair inh: ELG1-dependent DNA repair inhibition; HEK293T ELG1-luciferase reporter, luminescence, 16 h; DNA damage induced by 5-fluorouridine; actives 2.3% (n = 330,000); Potency, µM (doses to about 46.1 µM), for the others: top-dose activity change, negative = inhibition, hits mostly inhibitors; note: potency is the fitted concentration of half-maximal effect; nearly all actives have a fitted effect of over 55% in size
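Reporter activity after DNA damage by 5-fluorouridine is monitored. Compound-treated cells incubate 16 hr at 37 °C, then ONE-Glo is added for 30 min before luminescence reading.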
DT40 TDP1 CPT: growth inhibition of DT40 Tdp1-/-;hTDP1 cells with camptothecin (screen for TDP1 inhibitors) | AID 686979 | chicken DT40 Tdp1-/-;hTDP1 cells + 20 nM CPT, ATP luminescence, 48 h | actives 12% (n = 420,000) | Potency, µM (doses to about 46.2 µM), for the others: top-dose activity change, negative = growth inhibition, actives largely listed as inhibitors; note: potency is the fitted concentration of half-maximal effect; nearly all actives have a fitted effect of over 55% in size
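Chicken DT40 Tdp1-/- cells complemented with human TDP1, 400 cells/well, exposed to compounds plus 20 nM camptothecin for at least 48 h at 37 C; viability read as ATP content by CellTiter-Glo luminescence.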
The depositor's hits bear a star; i = inactive; ? = inconclusive; / = not tested or not shown; [ ] = remark or other dose. Unless noted, calls come from the whole dose curve; as a rule, active = well fitted curve in the direction sought with a large enough effect; inconclusive = small, poorly fitted or top-dose-only effect, or another doubt; inactive = no such curve, though single readings can be large; an effect the other way counts as inactive or inconclusive. Unless noted, % is set by controls: 0 for no effect and ±100 for the full control effect.

SMILES	TDP1 cell noCPT	HT1080 IDH1KD tx	HT1080NT lethal	IL1B secr inh	ELG1 repair inh	DT40 TDP1 CPT
O=c1c2ccccc2oc2cc(-c3ccc4[nH]ccc4c3)ccc12	2.1µM*	3.7µM*	?	35	/	1.8µM*
COc1ccc(OC)c(Nc2cc(C)nc3ccccc23)c1	18µM*	?	?	-13	21µM*	18µM*
COc1c(C)cc(S(=O)(=O)NCc2ccco2)c(C)c1C	-6%	11%	10%	-12	?	-3%
CC(Oc1ccc(Br)cc1)C(=O)Nc1ccc(N2CCOCC2)cc1N1CCOCC1 (centres undefined)	?	15%	-1%	-13	?	?
CCc1ccc(NC(=O)CSc2nc3c(sc4ccccc43)c(=O)n2CCCOC(C)C)cc1	21µM*	/	/	/	/	-18%
CCc1ccc(NC(=O)C(=O)NCC(c2cccnc2)N2CCN(c3ccc(F)cc3)CC2)cc1 (centres undefined)	3.7µM*	/	/	/	/	?
COc1ccc(CN(CC(=O)NCC2CCCO2)C(=O)CCC(=O)Nc2nccs2)cc1 (centres undefined)	-18%	4%	4%	-5	4%	-10%
CCN(CC)S(=O)(=O)c1ccc(C(=O)Nc2nnc(-c3ccco3)o2)cc1	23µM*	?	-26%	26	21µM*	?
Cc1cccc(C)c1OCC(=O)N(Cc1ccco1)Cc1ccco1	23µM*	/	/	/	/	?
O=C(OCC(=O)N(Cc1ccccc1)Cc1ccccc1)c1ccccc1NCCO	?	-14%	?	-7	-27%	?
COc1ccc(N2CCN(c3cncc(C)n3)CC2)cc1	-13%	27%	27%	-20	/	-19%
COc1ccc(N(C(=O)c2cccnc2)S(=O)(=O)c2ccc(Cl)cc2)cc1	-15%	-4%	-10%	-16	0%	?
C(=N\Nc1nc2ccccc2[nH]1)/c1ccncc1	-27%	16%	18%	-22	?	2%
COc1ccc(CN2c3c(Br)cccc3C(=O)CS2(=O)=O)cc1	?	?	23µM*	-4	18%	?
CCC(C(=O)NCCc1ccc(SC)cc1)n1nc(C)c2c(C)n(-c3ccc(C)cc3)nc2c1=O (centres undefined)	16µM*	/	/	/	/	13µM*
COc1ccccc1CNC(=O)COC(=O)c1ccccc1SCC(=O)N1CCCC1	?	7%	-1%	-11	-14%	?
COCC(=O)N1CCC2(CCCN(c3ccccn3)C2)CC1	-9%	/	/	/	/	?
CCN(CC)S(=O)(=O)c1cccc(NC(=O)COc2ccc(F)cc2Br)c1	?	-23%	-13%	7	?	?
Brc1ccc(-c2nc3ncccn3c2NC2CCCCC2)o1	?	-19%	-26%	-5	?	16µM*
Cc1nc2c(nc1C)C(=O)c1ccccc1C2=O	4.6µM*	18µM*	?	-28	/	3.7µM*
O=C(C[n+]1ccccc1Br)c1ccc(I)cc1	?	/	/	/	/	-5%
CCOc1cc(C(=O)N2CCC(CC3CC(c4ccc(Cl)cc4)=NO3)(C(=O)NCC3CCCCC3)CC2)cc(OCC)c1OCC (centres undefined)	18µM*	1%	-1%	?	?	23µM*
Clc1nc(-c2ccccn2)nc2scc(-c3ccccc3)c12	?	?	?	-60*	?	?
COCCCn1c(SCC(=O)N2CCCC2=O)nc2ccccc2c1=O	-33%	3%	6%	24	/	-4%
Cc1csc(NC(=O)CCc2c(C)nc3cc(-c4ccc(Cl)cc4)nn3c2C)n1	13µM*	10%	17%	38	?	18µM*
SMILES	TDP1 cell noCPT	HT1080 IDH1KD tx	HT1080NT lethal	IL1B secr inh	ELG1 repair inh	DT40 TDP1 CPT
Cc1ccc(CNC(=O)c2ccc3nc(SCc4ccc(F)cc4)[nH]c3c2)cc1	13µM*	/	/	/	/	15µM*
CCn1c(NCc2ccco2)nc2ccccc21	2%	17%	2%	-17	16%	4%
CCOC(=O)c1c(-c2ccccc2)csc1NC(=O)CSc1nnc(C)s1	?	-12%	-11%	-30	?	23µM*
C/C(=N\NC(=S)NCc1ccccc1)c1cccs1	?	3%	13%	19	19%	-12%
CCOC(=O)N1CCN(C2CCCN(C(=O)c3cccc(Cl)c3)C2)CC1 (centres undefined)	-1%	-10%	0%	i	5%	0%
CCc1cc(=O)oc2cc(C)cc(OC(C)C(=O)NCc3cccnc3)c12 (centres undefined)	18%	9%	18%	-10	12%	-2%
COCCNC(=O)C1(C)CCCN(C(=O)CCc2ccccc2)C1 (centres undefined)	-5%	4%	17%	-6	/	-18%
C[C@@H]1Cc2[nH][nH]c(=O)c2[C@H](c2ccc(Cl)cc2)O1	-17%	24%	19%	-7	/	-4%
COc1ccccc1N(C)S(=O)(=O)c1ccc(C(=O)Nc2ccc(C)cc2C)cc1	23µM*	-13%	0%	-25	?	?
COc1cccc(NC(=O)Cn2nnc(-c3nc(-c4ccccc4)no3)c2N)c1	18µM*	/	/	/	/	?
Nc1nc2[nH]c(=O)[nH]c2c(=O)[nH]1	7%	/	/	/	/	-10%
Clc1ccccc1N1CCN(Cc2c[nH]c3ccccc23)CC1	5.2µM*	18µM*	?	-81*	/	2.6µM*
O=c1c2cc(NC(=S)NCCN3CCCCCC3)ccc2nc2n1CCCCC2	2%	-3%	-3%	-2	-13%	1%
NC(=O)NS(=O)(=O)Oc1ccccc1	-9%	7%	0%	19	5%	4%
CS(=O)(=O)Nc1ccccc1C(=O)Nc1cccc(Cl)c1	23µM*	2%[9.24 µM]	?	23	?	?
C[n+]1ccnc2ccccc21	4µM*	/	/	/	/	1.4µM*
